Assay results reported in PubChem BioAssay AID1159580 (chemical genetic matrix, 2015).
The campaign covered roughly 5,500 compounds. About 2,000 (36%) were called active. Not shown: some 18% with an inconclusive outcome. Rule as the data show it: active = normalized growth mostly below about 0.91 (no sharp cut-off); inconclusive = no clear call, values can overlap the other calls; inactive = mostly above about 0.92. This is one part of the list.

Test: chemical genetic growth profiling, strain panel (AID 1159580);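 also: tested at 20 µM; growth read once vehicle control cultures reached saturation at 30 °C; 1 = growth at the plate median or of vehicle wells; lower values mean less growth of the strain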
Settings: S. cerevisiae deletion strains, growth OD

Measured: normalized growth

CC(=O)OCC(=O)[C@@]1(O)CCC2C3CC[C@@H]4C[C@H](O)CC[C@]4(C)C3C(=O)C[C@@]21C (some centres not stated)
inactive: locus YAL021C, strain ccr4, stronger effect = lower value 1.02 | locus YAL026C, strain drs2, stronger effect = lower value 1.01 | locus YAL030W, strain snc1, stronger effect = lower value 1.02 | locus YBL061C, strain skt5, stronger effect = lower value 1.03 | locus YBR009C, strain hhf1, stronger effect = lower value 1.03 | locus YBR023C, strain chs3, stronger effect = lower value 1.02 | locus YBR171W, strain sec66, stronger effect = lower value 1.03 | locus YBR231C, strain swc5, stronger effect = lower value 1.02 | locus YBR279W, strain paf1, stronger effect = lower value 1.03 | locus YCL011C, strain gbp2, stronger effect = lower value 1.04 | locus YCL016C, strain dcc1, stronger effect = lower value 1.04 | locus YCL061C, strain MRC1, stronger effect = lower value 1.03 | locus YCL069W, strain vba3, stronger effect = lower value 1.01 | locus YCR088W, strain abp1, stronger effect = lower value 1.01 | locus YDL005C, strain med2, stronger effect = lower value 1.02 | locus YDL040C, strain nat1, stronger effect = lower value 1.02 | locus YDR001C, strain nth1, stronger effect = lower value 1.01 | locus YDR069C, strain doa4, stronger effect = lower value 1.02 | locus YDR137W, strain rgp1, stronger effect = lower value 1.06 | locus YDR159W, strain sac3, stronger effect = lower value 1.01 | locus YDR195W, strain ref2 0.988 | locus YDR297W, strain sur2, stronger effect = lower value 1.01 | locus YDR334W, strain swr1, stronger effect = lower value 1.01 | locus YDR335W, strain msn5, stronger effect = lower value 1.01 | locus YDR392W, strain spt3, stronger effect = lower value 0.983 | locus YEL003W, strain gim4, stronger effect = lower value 1.01 | locus YEL037C, strain rad23, stronger effect = lower value 1 | locus YEL061C, strain CIN8 (second series), stronger effect = lower value 1.01 | locus YER015W, strain faa2, stronger effect = lower value 1.01 | locus YER016W, strain bim1, stronger effect = lower value 1.02 | locus YER111C, strain swi4, stronger effect = lower value 1.02 | locus YER155C, strain BEM2 (second series), stronger effect = lower value 1.03 | locus YFR010W, strain ubp6, stronger effect = lower value 1.01 | locus YGL167C, strain pmr1, stronger effect = lower value 1.01 | locus YGL173C, strain kem1, stronger effect = lower value 1.03 | locus YGL227W, strain vid30, stronger effect = lower value 1.02 | locus YGL240W, strain doc1, stronger effect = lower value 1.03 | locus YGL253W, strain hxk2, stronger effect = lower value 1.01 | locus YHR013C, strain ard1, stronger effect = lower value 1.03 | locus YHR027C, strain rpn1, stronger effect = lower value 1.01 | locus YHR142W, strain chs7, stronger effect = lower value 1.02 | locus YJL092W, strain hpr5, stronger effect = lower value 1.01 | locus YJL095W, strain BCK1 (second series), stronger effect = lower value 1.02 | locus YJL115W, strain asf1, stronger effect = lower value 1.02 | locus YJL129C, strain trk1, stronger effect = lower value 1.05 | locus YJL154C, strain vps35, stronger effect = lower value 1.01 | locus YJL164C, strain tpk1, stronger effect = lower value 1.03 | locus YJL166W, strain qcr8, stronger effect = lower value 1.03 | locus YJL187C, strain SWE1, stronger effect = lower value 1.02 | locus YKL160W, strain elf1, stronger effect = lower value 1.03 | locus YKR026C, strain gcn3, stronger effect = lower value 1.01 | locus YKR091W, strain srl3, stronger effect = lower value 1.02 | locus YLL001W, strain dnm1, stronger effect = lower value 1.03 | locus YLL026W, stronger effect = lower value 1.02 | locus YLL041C, strain sdh2, stronger effect = lower value 1.01 | locus YLR027C, strain aat2, stronger effect = lower value 1.02 | locus YLR221C, strain rsa3, stronger effect = lower value 1.05 | locus YLR258W, strain gsy2, stronger effect = lower value 1.02 | locus YLR262C, strain YPT6 (second series), stronger effect = lower value 1.04 | locus YLR320W, strain mms22, stronger effect = lower value 1.07 | locus YLR342W, strain FKS1, stronger effect = lower value 1.01 | locus YLR357W, strain rsc2, stronger effect = lower value 1.03 | locus YLR370C, strain arc18, stronger effect = lower value 1.02 | locus YLR384C, strain iki3, stronger effect = lower value 1.02 | locus YML120C, strain ndi1, stronger effect = lower value 1.01 | locus YMR058W, strain fet3, stronger effect = lower value 1.01 | locus YMR125W, strain sto1, stronger effect = lower value 1.02 | locus YMR129W, stronger effect = lower value 1.01 | locus YMR205C, strain PFK2, stronger effect = lower value 1.03 | locus YMR231W, strain pep5, stronger effect = lower value 1.01 | locus YNL071W, strain lat1, stronger effect = lower value 1.02 | locus YNL209W, strain ssb2, stronger effect = lower value 1.02 | locus YNL248C, strain rpa49, stronger effect = lower value 1.01 | locus YNL322C, strain KRE1 (second series), stronger effect = lower value 1.03 | locus YNR049C, strain mso1, stronger effect = lower value 1.01 | locus YOR001W, strain rrp6, stronger effect = lower value 1.01 | locus YOR070C, strain gyp1, stronger effect = lower value 1.02 | locus YOR080W, strain dia2, stronger effect = lower value 1.02 | locus YOR083W, strain WHI5, stronger effect = lower value 1.04 | locus YOR106W, strain vam3, stronger effect = lower value 1.02 | locus YOR265W, strain rbl2, stronger effect = lower value 1.02 | locus YOR270C, strain vph1, stronger effect = lower value 1.03 | locus YOR290C, strain snf2, stronger effect = lower value 1 | locus YPL051W, strain arl3, stronger effect = lower value 1.02 | locus YPL078C, strain atp4, stronger effect = lower value 1.02 | locus YPL106C, strain sse1, stronger effect = lower value 1.07 | locus YPL240C, strain hsp82, stronger effect = lower value 1.02
